The text below walks through data of ChEMBL document CHEMBL2218924, “A broad activity screen in support of a chemogenomic map for kinase signalling research and drug discovery” (Biochem J, 2013).

Experiment [1] deals with Vascular endothelial growth factor receptor 3 (Homo sapiens) (UniProt P35916). The note with it: at 10 µM.
The target of experiment [2] is Macrophage colony-stimulating factor 1 receptor (Homo sapiens) (UniProt P07333). The note with it: at 1 µM.
The target is the same in experiment [3]. To be noted: at 10 µM.
Experiment [4] deals with Tyrosine-protein kinase Fyn (Homo sapiens) (UniProt P06241). To be noted: at 1 µM.
Experiment [5] shares this target. The note with it: at 10 µM.
The target in experiment [6] is T1, Mitogen-activated protein kinase kinase kinase kinase 2 (Homo sapiens) (UniProt Q12851).
T1 sequence (whole entry): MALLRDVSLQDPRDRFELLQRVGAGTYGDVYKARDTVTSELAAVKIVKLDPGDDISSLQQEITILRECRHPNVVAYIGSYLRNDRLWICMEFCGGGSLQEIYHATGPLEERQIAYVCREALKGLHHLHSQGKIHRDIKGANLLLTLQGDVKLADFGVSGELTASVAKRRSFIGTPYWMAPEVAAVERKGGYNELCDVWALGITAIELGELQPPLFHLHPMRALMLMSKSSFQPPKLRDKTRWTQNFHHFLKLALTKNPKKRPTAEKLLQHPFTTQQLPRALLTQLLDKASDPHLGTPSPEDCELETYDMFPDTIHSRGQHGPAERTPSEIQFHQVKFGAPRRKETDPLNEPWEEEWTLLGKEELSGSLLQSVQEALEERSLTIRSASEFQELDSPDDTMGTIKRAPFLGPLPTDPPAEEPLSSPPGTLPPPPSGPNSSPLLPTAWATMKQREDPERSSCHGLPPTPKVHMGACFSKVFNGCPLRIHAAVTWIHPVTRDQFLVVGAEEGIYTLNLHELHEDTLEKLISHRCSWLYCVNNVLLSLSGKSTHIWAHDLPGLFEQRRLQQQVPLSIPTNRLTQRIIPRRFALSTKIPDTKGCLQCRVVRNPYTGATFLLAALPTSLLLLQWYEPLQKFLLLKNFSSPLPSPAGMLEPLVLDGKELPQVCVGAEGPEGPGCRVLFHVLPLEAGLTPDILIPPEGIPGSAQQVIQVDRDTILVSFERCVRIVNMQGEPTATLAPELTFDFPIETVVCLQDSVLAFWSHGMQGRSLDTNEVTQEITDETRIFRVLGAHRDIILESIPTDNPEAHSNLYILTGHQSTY
To be noted: at 1 µM.

Experiment [7] has as its target T1, Mitogen-activated protein kinase kinase kinase kinase 2 (Homo sapiens). The note with it: at 10 µM.
The target of experiment [8] is G protein-coupled receptor kinase 5 (Homo sapiens) (UniProt P34947). To be noted: at 10 µM.
Experiment [9] concerns the target G protein-coupled receptor kinase 6 (Homo sapiens) (UniProt P43250). To be noted: at 10 µM.
Experiment [10] addresses T2, Rhodopsin kinase GRK7 (Homo sapiens) (UniProt Q8WTQ7).
T2 sequence (whole entry): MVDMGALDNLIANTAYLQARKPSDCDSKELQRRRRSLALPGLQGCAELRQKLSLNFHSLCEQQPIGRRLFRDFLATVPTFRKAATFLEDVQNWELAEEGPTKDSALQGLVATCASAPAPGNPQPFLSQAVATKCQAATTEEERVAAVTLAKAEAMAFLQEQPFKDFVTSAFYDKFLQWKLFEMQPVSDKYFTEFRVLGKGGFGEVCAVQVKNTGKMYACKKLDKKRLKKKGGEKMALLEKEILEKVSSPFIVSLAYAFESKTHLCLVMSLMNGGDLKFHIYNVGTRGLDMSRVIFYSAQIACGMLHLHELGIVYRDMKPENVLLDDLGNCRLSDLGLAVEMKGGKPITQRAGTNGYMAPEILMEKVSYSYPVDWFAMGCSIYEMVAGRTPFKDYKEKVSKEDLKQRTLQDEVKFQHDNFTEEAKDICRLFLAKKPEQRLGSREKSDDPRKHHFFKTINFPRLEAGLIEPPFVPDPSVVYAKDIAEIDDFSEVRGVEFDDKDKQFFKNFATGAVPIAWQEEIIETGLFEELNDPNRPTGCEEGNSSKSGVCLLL
To be noted: at 1 µM.

Experiment [11] addresses T2, Rhodopsin kinase GRK7 (Homo sapiens). The note with it: at 10 µM.
Experiment [12] concerns the target Glycogen synthase kinase-3 alpha (Homo sapiens) (UniProt P49840). The note with it: at 1 µM.
The target is the same in experiment [13]. The note with it: at 10 µM.
Experiment [14] concerns the target Glycogen synthase kinase-3 beta (Homo sapiens) (UniProt P49841). To be noted: at 1 µM.
The target is the same in experiment [15]. To be noted: at 10 µM.
Experiment [16] addresses Homeodomain-interacting protein kinase 1 (Homo sapiens) (UniProt Q86Z02). The note with it: at 1 µM.
The target is the same in experiment [17]. To be noted: at 10 µM.
In experiment [18] the target is Homeodomain-interacting protein kinase 2 (Homo sapiens) (UniProt Q9H2X6). To be noted: at 1 µM.
For experiment [19] the target is unchanged. The note with it: at 10 µM.
In experiment [20] the target is Homeodomain-interacting protein kinase 3 (Homo sapiens) (UniProt Q9H422). To be noted: at 1 µM.

G protein-coupled receptor kinase 6 (Homo sapiens), sequence (P43250 whole entry, looked up): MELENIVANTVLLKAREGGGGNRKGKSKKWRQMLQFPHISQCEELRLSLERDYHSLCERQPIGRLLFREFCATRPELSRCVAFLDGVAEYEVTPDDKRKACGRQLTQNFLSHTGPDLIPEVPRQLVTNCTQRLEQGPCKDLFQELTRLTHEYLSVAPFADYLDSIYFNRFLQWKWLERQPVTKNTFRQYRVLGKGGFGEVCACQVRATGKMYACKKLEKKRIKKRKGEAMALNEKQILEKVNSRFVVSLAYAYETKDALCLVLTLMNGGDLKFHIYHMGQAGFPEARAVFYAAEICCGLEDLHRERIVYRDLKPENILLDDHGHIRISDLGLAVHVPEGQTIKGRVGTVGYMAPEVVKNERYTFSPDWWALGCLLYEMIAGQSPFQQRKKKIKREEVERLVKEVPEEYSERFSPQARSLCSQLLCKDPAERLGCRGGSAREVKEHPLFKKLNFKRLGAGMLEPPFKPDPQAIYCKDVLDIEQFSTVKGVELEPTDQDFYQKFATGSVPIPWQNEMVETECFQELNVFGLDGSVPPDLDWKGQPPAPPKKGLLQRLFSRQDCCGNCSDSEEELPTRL
Glycogen synthase kinase-3 alpha (Homo sapiens), sequence (P49840 2-483 limits assumed): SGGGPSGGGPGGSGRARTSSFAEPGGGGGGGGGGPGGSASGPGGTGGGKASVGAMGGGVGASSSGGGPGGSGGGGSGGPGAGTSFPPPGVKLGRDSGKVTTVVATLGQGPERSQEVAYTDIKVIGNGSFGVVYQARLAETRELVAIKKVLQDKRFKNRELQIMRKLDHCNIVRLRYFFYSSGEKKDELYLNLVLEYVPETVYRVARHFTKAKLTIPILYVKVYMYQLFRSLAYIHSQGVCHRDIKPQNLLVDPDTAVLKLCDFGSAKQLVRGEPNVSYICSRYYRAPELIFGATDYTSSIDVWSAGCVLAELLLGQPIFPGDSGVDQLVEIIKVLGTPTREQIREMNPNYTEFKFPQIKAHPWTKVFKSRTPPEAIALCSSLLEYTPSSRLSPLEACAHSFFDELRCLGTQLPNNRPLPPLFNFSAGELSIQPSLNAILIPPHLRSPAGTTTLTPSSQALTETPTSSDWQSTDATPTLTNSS
Homeodomain-interacting protein kinase 2 (Homo sapiens), sequence (Q9H2X6 whole entry, looked up): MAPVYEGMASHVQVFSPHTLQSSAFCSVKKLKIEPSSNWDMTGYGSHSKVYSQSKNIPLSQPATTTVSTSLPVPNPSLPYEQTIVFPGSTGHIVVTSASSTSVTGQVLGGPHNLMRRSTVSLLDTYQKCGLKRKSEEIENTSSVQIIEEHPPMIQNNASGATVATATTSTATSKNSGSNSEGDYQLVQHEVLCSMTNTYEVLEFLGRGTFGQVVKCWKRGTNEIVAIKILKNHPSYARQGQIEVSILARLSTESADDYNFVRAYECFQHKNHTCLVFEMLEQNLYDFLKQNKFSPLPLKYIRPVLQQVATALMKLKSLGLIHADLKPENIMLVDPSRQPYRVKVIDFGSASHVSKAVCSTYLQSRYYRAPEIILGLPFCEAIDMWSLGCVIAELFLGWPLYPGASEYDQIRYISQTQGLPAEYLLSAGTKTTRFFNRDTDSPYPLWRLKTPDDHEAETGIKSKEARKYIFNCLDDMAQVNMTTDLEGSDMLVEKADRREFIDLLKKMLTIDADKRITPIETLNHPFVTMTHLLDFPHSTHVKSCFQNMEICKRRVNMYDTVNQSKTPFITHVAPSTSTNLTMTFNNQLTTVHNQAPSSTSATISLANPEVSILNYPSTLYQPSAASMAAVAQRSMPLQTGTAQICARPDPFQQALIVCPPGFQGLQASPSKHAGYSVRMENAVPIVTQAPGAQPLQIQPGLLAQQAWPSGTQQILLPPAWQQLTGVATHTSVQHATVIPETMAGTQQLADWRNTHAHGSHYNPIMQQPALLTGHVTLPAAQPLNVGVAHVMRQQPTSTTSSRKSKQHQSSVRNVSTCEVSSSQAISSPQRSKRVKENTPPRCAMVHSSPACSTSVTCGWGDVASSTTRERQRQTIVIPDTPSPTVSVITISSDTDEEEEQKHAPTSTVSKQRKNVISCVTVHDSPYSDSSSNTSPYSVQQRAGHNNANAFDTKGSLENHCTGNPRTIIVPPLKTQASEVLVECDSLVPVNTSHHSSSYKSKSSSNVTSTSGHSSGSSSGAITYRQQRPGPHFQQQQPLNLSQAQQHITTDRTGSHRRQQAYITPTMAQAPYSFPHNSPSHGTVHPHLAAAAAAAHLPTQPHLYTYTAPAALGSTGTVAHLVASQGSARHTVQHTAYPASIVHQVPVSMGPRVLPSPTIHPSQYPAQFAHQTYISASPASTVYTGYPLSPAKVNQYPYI
Macrophage colony-stimulating factor 1 receptor (Homo sapiens), sequence (P07333 whole entry): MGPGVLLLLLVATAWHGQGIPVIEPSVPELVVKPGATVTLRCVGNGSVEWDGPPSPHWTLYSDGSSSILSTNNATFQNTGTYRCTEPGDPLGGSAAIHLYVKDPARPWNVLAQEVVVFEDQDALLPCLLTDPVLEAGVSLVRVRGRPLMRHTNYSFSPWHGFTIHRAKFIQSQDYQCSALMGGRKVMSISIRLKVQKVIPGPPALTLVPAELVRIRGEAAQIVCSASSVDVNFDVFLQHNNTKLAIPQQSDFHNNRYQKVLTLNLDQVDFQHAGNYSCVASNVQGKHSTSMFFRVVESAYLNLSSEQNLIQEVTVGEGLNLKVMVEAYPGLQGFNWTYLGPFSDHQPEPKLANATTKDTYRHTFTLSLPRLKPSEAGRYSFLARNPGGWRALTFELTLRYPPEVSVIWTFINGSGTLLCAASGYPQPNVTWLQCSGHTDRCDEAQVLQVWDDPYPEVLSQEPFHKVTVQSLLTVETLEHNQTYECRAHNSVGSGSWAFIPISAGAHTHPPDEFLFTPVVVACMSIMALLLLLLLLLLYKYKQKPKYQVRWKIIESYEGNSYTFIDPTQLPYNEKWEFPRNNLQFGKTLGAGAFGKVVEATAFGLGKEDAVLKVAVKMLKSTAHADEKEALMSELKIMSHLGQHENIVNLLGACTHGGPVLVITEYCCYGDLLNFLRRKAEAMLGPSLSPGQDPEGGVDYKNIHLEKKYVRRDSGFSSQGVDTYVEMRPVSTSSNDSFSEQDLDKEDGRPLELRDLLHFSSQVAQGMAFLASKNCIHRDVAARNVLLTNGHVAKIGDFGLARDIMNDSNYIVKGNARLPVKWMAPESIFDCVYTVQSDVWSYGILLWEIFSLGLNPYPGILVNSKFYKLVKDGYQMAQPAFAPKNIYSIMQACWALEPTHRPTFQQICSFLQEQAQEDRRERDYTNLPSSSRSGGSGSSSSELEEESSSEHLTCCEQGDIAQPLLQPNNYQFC
Tyrosine-protein kinase Fyn (Homo sapiens), sequence (P06241 2-537 limits assumed): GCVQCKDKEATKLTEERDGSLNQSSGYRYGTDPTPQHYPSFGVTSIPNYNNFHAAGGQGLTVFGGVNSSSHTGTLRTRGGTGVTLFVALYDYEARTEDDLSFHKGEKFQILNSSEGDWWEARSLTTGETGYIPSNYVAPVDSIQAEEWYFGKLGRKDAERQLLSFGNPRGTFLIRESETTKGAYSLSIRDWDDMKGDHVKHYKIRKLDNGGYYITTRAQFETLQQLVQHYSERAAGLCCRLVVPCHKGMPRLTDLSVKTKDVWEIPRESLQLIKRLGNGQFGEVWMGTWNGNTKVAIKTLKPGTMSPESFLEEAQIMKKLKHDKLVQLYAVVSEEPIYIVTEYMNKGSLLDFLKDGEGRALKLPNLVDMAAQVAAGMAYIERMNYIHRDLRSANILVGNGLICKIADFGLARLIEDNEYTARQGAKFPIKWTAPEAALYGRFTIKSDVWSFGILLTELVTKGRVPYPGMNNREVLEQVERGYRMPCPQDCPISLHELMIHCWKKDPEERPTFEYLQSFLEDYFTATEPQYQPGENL
Glycogen synthase kinase-3 beta (Homo sapiens), sequence (P49841 whole entry, looked up): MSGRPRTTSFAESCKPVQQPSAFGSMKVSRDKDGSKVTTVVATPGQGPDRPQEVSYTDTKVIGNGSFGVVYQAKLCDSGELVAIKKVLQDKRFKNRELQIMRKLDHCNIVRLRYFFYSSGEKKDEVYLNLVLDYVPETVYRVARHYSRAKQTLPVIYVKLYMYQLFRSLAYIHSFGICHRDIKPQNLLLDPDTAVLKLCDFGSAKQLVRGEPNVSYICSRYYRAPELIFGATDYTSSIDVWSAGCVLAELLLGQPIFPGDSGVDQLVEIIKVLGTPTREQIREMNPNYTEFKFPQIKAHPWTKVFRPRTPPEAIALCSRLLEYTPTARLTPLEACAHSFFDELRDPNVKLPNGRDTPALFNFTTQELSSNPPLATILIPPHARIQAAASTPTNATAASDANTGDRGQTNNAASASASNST
G protein-coupled receptor kinase 5 (Homo sapiens), sequence (P34947 whole entry, looked up): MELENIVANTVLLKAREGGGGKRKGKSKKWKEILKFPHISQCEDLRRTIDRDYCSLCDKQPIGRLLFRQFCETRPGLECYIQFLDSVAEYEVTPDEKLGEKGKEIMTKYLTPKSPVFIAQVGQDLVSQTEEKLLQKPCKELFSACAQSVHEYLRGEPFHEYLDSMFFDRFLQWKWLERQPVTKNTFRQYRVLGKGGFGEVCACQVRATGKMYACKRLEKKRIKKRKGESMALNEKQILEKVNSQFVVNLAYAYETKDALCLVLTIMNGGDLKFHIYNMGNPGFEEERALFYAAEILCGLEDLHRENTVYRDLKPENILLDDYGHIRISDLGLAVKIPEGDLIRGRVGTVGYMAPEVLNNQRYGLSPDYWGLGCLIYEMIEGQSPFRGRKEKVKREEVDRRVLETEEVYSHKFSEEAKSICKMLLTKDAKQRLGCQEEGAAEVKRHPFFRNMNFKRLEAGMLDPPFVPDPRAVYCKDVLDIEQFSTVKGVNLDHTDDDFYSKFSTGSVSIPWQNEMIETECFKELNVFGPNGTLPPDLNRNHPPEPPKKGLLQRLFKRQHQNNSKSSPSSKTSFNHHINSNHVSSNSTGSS

As for `O=c1cc(-c2cccc3c2Sc2ccccc2S3)oc(N2CCOCC2)c1`, the residual activity in experiment [1] was 69%; in experiment [2], 101%; in experiment [3], 74%; in [4] it was 91%; in [5], 94%; in experiment [6], 101%. The residual activity was determined as 101% in [7]; 99% in [8]; 101% in [9]; 96% in [10]; 97% in [11]; 86% in experiment [12]. Further, the residual activity came out at 35% in experiment [13]; 106% in experiment [14]; 66% in experiment [15]; 105% in experiment [16]; 99% in experiment [17]; 98% in experiment [18]. Also, the values for the residual activity in experiment [19] and in experiment [20] were 77% and 96%, respectively.
As for `CO[C@@H]1[C@H](N(C)C(=O)c2ccccc2)C[C@H]2O[C@]1(C)n1c3ccccc3c3c4c(c5c6ccccc6n2c5c31)C(=O)NC4`, the residual activity is 3% in [1]; 0% in [2]; 1% in experiment [3]; 6% in experiment [4]; 10% in experiment [5]; 4% in experiment [6]. Further, the residual activity in experiment [7] was found to be 0%; in [8], 74%; in [9] it was 70%; in experiment [10] it was 8%; in [11] it was 3%; in [12], 17%. The residual activity in experiment [13] stood at 14%; in [14] it was 39%; in [15], 19%; in [16], 95%; in experiment [17] it was 83%; in experiment [18] it was 75%. Further, the residual activity in [19] amounted to 35%; in experiment [20] it was 80%.
On to `Nc1n[nH]c2nnc(-c3c(-c4ccccc4)nn4ccccc34)cc12`, for which the residual activity was 23% in experiment [1]; 67% in experiment [2]; 28% in [3]; 71% in experiment [4]; 52% in experiment [5]; 67% in experiment [6]. The residual activity in [7] is 24%; in [8] it was 99%; in experiment [9] it was 89%; in experiment [10], 83%; in [11], 81%; in experiment [12], 77%. Also, the residual activity in experiment [13] is 30%; in experiment [14], 89%; in experiment [15] it was 49%; in experiment [16] it was 105%; in experiment [17] it was 95%; in experiment [18] it was 103%. Also, the residual activity worked out at 95% in experiment [19] and 97% in [20].
With `N#C/C(=C(\N)Sc1ccc(N)cc1)c1ccccc1C(F)(F)F`, the residual activity in experiment [1] worked out at 64%; in experiment [2], 86%; in experiment [3] it was 68%; in experiment [4] it was 71%; in experiment [5], 13%; in [6], 69%. The residual activity in experiment [7] came out at 72%; in experiment [8], 95%; in experiment [9], 93%; in experiment [10], 97%; in [11], 91%; in experiment [12] it was 89%. Moreover, the residual activity in experiment [13] is 87%; in experiment [14], 99%; in experiment [15], 96%; in experiment [16], 109%; in [17], 101%; in experiment [18], 99%. The values for the residual activity in [19] and in experiment [20] were 92% and 93%, respectively.
Turning to `COc1ccc(S(=O)(=O)N(CCO)c2ccccc2CN(C)C/C=C/c2ccc(Cl)cc2)cc1`, the residual activity was 93% in [1]; 78% in experiment [2]; 64% in [3]; 73% in [4]; 37% in experiment [5]; 85% in experiment [6]. In addition, the residual activity in [7] was determined as 81%; in experiment [8], 87%; in experiment [9], 86%; in experiment [10], 99%; in [11] it was 85%; in experiment [12] it was 100%. The residual activity stood at 103% in experiment [13]; 123% in [14]; 121% in experiment [15]; 112% in [16]; 93% in experiment [17]; 103% in experiment [18]. The residual activity is 94% in experiment [19] and 103% in [20].
As to `COc1cc2ncnc(N3CCN(C(=O)Nc4ccc(Oc5ccccc5)cc4)CC3)c2cc1OC`, the residual activity in [1] was 7%; in experiment [2] it was 7%; in experiment [3] it was 2%; in [4], 84%; in experiment [5] it was 82%; in [6], 80%. In addition, the residual activity is 69% in experiment [7]; 93% in [8]; 82% in experiment [9]; 80% in experiment [10]; 82% in experiment [11]; 103% in experiment [12]. For the same molecule, the residual activity in [13] turned out to be 146%; in experiment [14], 99%; in experiment [15], 148%; in [16], 96%; in experiment [17], 96%; in experiment [18], 95%. Besides, the residual activity came out at 77% in [19] and 95% in experiment [20].
For `CN(C)c1ccc(/C=C2\C(=O)Nc3ccccc32)cc1`, the residual activity in experiment [1] worked out at 1%; in [2], 8%; in experiment [3], 2%; in [4], 83%; in [5], 56%; in experiment [6], 83%. The residual activity in [7] amounted to 25%; in experiment [8], 86%; in experiment [9] it was 90%; in experiment [10], 96%; in experiment [11], 84%; in experiment [12], 103%. In addition, the residual activity was determined as 108% in [13]; 92% in [14]; 97% in experiment [15]; 96% in [16]; 102% in experiment [17]; 97% in experiment [18]. In addition, the residual activity in [19] was 83%; in [20], 102%.
